Bioassay records: PubChem BioAssay, National Center for Advancing Translational Sciences (NCATS)
CHX counter: counter-screen for Shiga toxin inhibitors: cycloheximide protein synthesis inhibition; hit rate 12% among 300,000; AID 2314; max response, %; cell reporter, cycloheximide protein synthesis inhibition counterscreen; in the data active = max response mostly above about 13%, no sharp cut-off; inactive = mostly below about 14%; note: read at 38.3 µM for the half of the compounds with a filed dose; 0% is about no effect
Shiga toxin inh: inhibitors of Shiga toxin in Vero cells; AID 2315; hit rate 9.2% among 290,000; inhibition, % at 38.7 µM; Vero cells, Shiga toxin protein synthesis inhibition reporter; in the data active = inhibition mostly above about 28%, no sharp cut-off; inactive = mostly below about 43%; note: 0% is about no effect
HCMV inh: inhibitors of human cytomegalovirus; HFF cells, HCMV-luciferase reporter, 72 h; active compounds read low; activity change, negative = inhibition, % at 57.5 µM; hit rate 4.5% among 410,000; in the data active = activity change below about -60%; inconclusive = no clear call, values can overlap the other calls; inactive = above about -39%; note: % is set by controls: 0 for no effect and ±100 for the full control effect
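Human foreskin fibroblasts infected with luciferase-reporter HCMV at MOI 1 PFU/cell, compounds at two doses. Luciferase measured 72 h post infection; normalized to buffer-only basal and Salinomycin (10uM) controls.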
Pf growth 96h: P. falciparum growth inhibition at 96 hour, primary screen for plastid delayed-death inhibitors; P. falciparum luciferase reporter growth, 96 h; hit rate 6.9% among 320,000; Potency, µM (titrated, usually from 28.7 µM), inactives show at the top dose activity change, negative = inhibition, most hits filed as inhibitors; AID 504834; note: potency is the fitted concentration of half-maximal effect; % is set by controls: 0 for no effect and ±100 for the full control effect
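Readout is luminescence from an integrated firefly luciferase in P. falciparum. Red cells, 2% hematocrit and 0.05% parasitemia final, were cultured with compound through two parasite generations (96 hours) at 37 C, 5% CO2.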
Pf growth 48h: P. falciparum growth inhibition at 48 hours (one generation); P. falciparum luciferase growth in erythrocytes, 48 h; Potency, µM (highest dose often 28.7 µM), inactives show at the highest dose activity change, negative = inhibition, most hits filed as inhibitors; hit rate 5.9% among 310,000; note: potency is the fitted concentration of half-maximal effect; % is set by controls: 0 for no effect and ±100 for the full control effect
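Luciferase-expressing parasites in RBCs, 2% Hct / 0.1% parasitemia final; RPMI 1640 + 0.5% Albumax; 37 C, 5% CO2, one generation; luminescence read-out, lower signal = inhibition.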
Numbers without * were called inactive; i = inactive; ? = inconclusive; nt = not tested or not shown; ! = not confirmed by another sample. Compounds with a hit are over-represented: about 20% of the library has one in this group of screens. Unless noted, calls come from the whole dose curve; as a rule, active = well fitted inhibition curve with a large enough effect; inconclusive = small, poorly fitted or top-dose-only effect, or another doubt; inactive = no such curve, though single readings can be large or run the other way.

SMILES	CHX counter	Shiga toxin inh	HCMV inh	Pf growth 96h	Pf growth 48h
COc1cccc(NC(=O)Cn2cc(C(=O)c3ccc(C)cc3)c(=O)c3cc(OC)ccc32)c1	nt	nt	-21	?	?
CCOC1=C2CN(S(=O)(=O)c3ccc(C)cc3)C(c3ccc(C)cc3)CC2N(S(=O)(=O)c2ccc(C)cc2)C(c2ccccc2)C1 (centres undefined)	nt	nt	142	nt	nt
Cc1cccc(Oc2coc3cc(OC(=O)c4cncc(Br)c4)ccc3c2=O)c1	2	22	-28	39%	25%
Cc1ccc2nc(NC(=O)c3cccs3)sc2c1	25	80	14	?	75%
O=C(CSc1nnc(-c2ccc(O)cc2)o1)Nc1ccccc1	28*	61*	1	37%	-75%
O=C(NC(=S)Nc1ccccc1N1CCCC1)c1ccccc1[N+](=O)[O-]	-4	-17	13	-101%	?
Fc1ccccc1CSc1nnc(-c2cnccn2)n1Cc1ccco1	16	24	-11	nt	?
N#Cc1ccccc1NC(=O)COC(=O)c1ccc2c(c1)OCO2	nt	nt	8	14%	7%
N=c1scc(-c2ccccc2)n1/N=C/c1ccco1	46*	72*	8	?	0%
c1cncc(-c2nc(N3CCOCC3)c3ccccc3n2)c1	4	5	nt	nt	?
Clc1ccc(CSc2nnc(-c3ccccn3)n2Cc2ccco2)c(Cl)c1	4	32	-10	15µM*	?
C/C(CC(=O)Nc1ccc(Cl)c(C(F)(F)F)c1)=N\NC(=O)c1cccc(O)c1	44*	68*	-15	-1%	12µM*
Cc1ccc(NC(=O)C(Cc2c[nH]c3ccccc23)NC(=O)OCC(C)C)cc1 (centres undefined)	nt	nt	-2	nt	nt
O=C(CN(c1ccc(Cl)cc1)S(=O)(=O)c1ccc(Cl)c([N+](=O)[O-])c1)NCCc1ccccc1	6	-3	37	?	?
CCCCC(=O)Nc1ccc(C(=O)NCCN2CCOCC2)cc1	1	-5	-2	-21%	24%
CN1CCc2sc(NC(=O)Cc3ccccc3)c(C(=O)Nc3ccc(Cl)cc3)c2C1	-3	4	nt	nt	nt
CCCCS(=O)(=O)c1oc(-c2ccc(F)cc2)nc1S(=O)(=O)c1ccc(C)cc1	nt	nt	-100*	nt	nt
COc1ccccc1C1=NNC(=NCc2ccccc2)SC1	31*	33*	-60*	50%	-28%
O=C(N/N=C/c1cccc(C(F)(F)F)c1)c1ccc(O)cc1	14	99	-8	?	-10%
CCCNC(=O)c1cn(CC)c2cc(N3CCN(C)CC3)c(F)cc2c1=O	-1	-10	26	?	nt
CCCN(CCC)S(=O)(=O)c1ccc(C(=O)Nc2nnc(-c3cc(OC)cc(OC)c3)o2)cc1	-7	-7	nt	?	nt
CCc1ccc(-n2c(=O)c3c4c(sc3n(CC(=O)NCCCOC)c2=O)CCCC4)cc1	nt	nt	1	nt	nt
COc1cc(NC(=O)Cn2nc(C(F)(F)F)c3c2CCC3)cc(OC)c1OC	nt	nt	9	nt	nt
O/N=C(/CCc1ccccc1)c1ccc2c(c1)OCCO2	38*	75*	99	-1%	71%
CS(=O)(=O)c1ccc2nc(NC(=O)c3cccc([N+](=O)[O-])c3)sc2c1	31*	75*	18	?	35%
SMILES	CHX counter	Shiga toxin inh	HCMV inh	Pf growth 96h	Pf growth 48h
Cc1ccccc1-n1nc(-c2ccc(N)cc2)cc1N	7	4	58	3%	?
CC(C)(C)NC(=S)N/N=C/c1cccnc1	-1	3	-65*	0%	0%
CC(OC(=O)c1cccs1)C(=O)NC1CC1 (centres undefined)	-6	-7	-22	-1%	13%
COc1cccc2cc(C(=O)OCc3ccccc3)c(=O)oc12	54*	49*	22	?	-9%
COc1cc(NS(=O)(=O)c2ccc(C)cc2)c2ncccc2c1	6	-12	nt	-3%	2.3µM*
O=C(Nc1nnc(SCc2ccc(F)cc2)s1)c1cccnc1Cl	18*	14	18	-13%	43%
COc1ccc(N(CC(=O)Nc2ccc3c(c2)OCO3)S(=O)(=O)c2ccccc2)cc1	13	12	-24	-8%	?
CC(C)CC(C(=O)NC(C)(C)C)N(Cc1cccs1)C(=O)c1snc(C(N)=O)c1N (centres undefined)	49*	47*	-31	21%	-16%
C#CCOCCOCCOCCNc1nc(N2CCN(C(=O)Cn3cc(CCO)nn3)CC2)nc(N2CCN(C(=O)[C@H](CCCCN)n3cc(CC(C)O)nn3)CC2)n1 (some centres undefined)	nt	nt	14	nt	nt
Cc1ccc(C(=O)NNc2cc(=O)n(C)c(=O)n2C)cc1C	-3	-15	-1	?	28%
c1ccc(-c2ccc(-c3cn4c(n3)CCC4)cc2)cc1	37*	58*	-62*	27%	nt
COc1ccccc1CNC(=O)CSc1ncc2c(n1)-c1cc(Cl)ccc1N(Cc1ccccc1)S2(=O)=O	nt	nt	5	nt	nt
CC1=C(c2ccc(C)cc2)S(=O)(=O)NC1=NCc1ccccc1Cl	nt	nt	0	nt	nt
O=c1c(Cc2ccc(Cl)cc2Cl)c(O)ccn1Cc1ccc(Cl)cc1	-2	13	-30	?	4.1µM*
CCC(C)NC(=O)c1sc2nc(C)c(C(=O)Nc3ccc(C)cc3C)c(-c3ccccc3Cl)c2c1N (centres undefined)	nt	nt	-21	nt	nt
O=C(NCc1ccc(Cl)cc1)C(=O)Nc1ccc(Br)cc1	nt	nt	-1	nt	nt
COCCN1CCN(C(=O)c2cc(COc3cc(C)ccc3C)on2)CC1	39*	81*	nt	36%	8%
COCCNC(=S)N/N=C(\C)c1cc2ccccc2o1	9	25*	-28	?	25%
CC(=O)c1ccc(S(=O)(=O)Nc2cccc(-c3cn4c(n3)SCC4)c2)cc1	14	12	-28	?	3%
O=C(O)c1cnn(-c2nc(-c3cccc([N+](=O)[O-])c3)cs2)c1C(F)(F)F	-3	3	-94*	?	?
CN(C)C(=O)c1cc(C(=O)c2ccc(C(F)(F)F)cc2F)c[nH]1	42*	92*	10	187%	i
CSc1ccccc1NC(=O)N1CCCC(C(=O)c2ccc3c(c2)OCO3)C1 (centres undefined)	-2	-4	?	?	-1%
N/C(=N\c1nc2ccccc2o1)NC(=O)/C=C/c1ccccc1	0	-7	-23	30%	13%
Nn1c(SCc2c(F)cccc2F)nnc1-c1ccccn1	32*	90*	60	172%	90%
O=C(CCN1C(=O)/C(=C/c2ccccc2Cl)SC1=S)NCCCN1CCOCC1	9	5	-2	13µM*	?
CCc1ccc(OCC(=O)N(C)C)c(Br)c1	5	1	16	nt	-4%
